The results in this text go back to PubChem BioAssay (NCATS).

“And” between values parts separate entries of the source, which are not always exact repeats. Identical values can stand only once. Records with an inconclusive call do not appear. The source made the active and inactive calls. Unless noted, calls follow the shape of the dose curve; as a rule, active = well fitted curve in the direction sought with a large enough effect; inconclusive = small, poorly fitted or top-dose-only effect, or another doubt; inactive = no such curve, though single readings can be large; an effect the other way counts as inactive or inconclusive.

In experiment [1] the test system is Zika virus NS2B-NS3 protease. Briefly: Primary screen GU AMC qHTS for Zika virus inhibitors (AID 1347154).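 Also: 0% = no-inhibitor control and -100% = no-enzyme control; nearly all actives have a fitted effect of over 70% in size.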 The method, boiled down: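 Unlinked Zika NS2B hydrophilic domain/NS3 protease domain noncovalent complex (25 nM final) in 10 mM Tris-HCl pH 8.0, 0.01% Tween 20, with AMC peptide substrate. Fluorescence (ex 340, em 450 nm) change over 15 min, room temperature; percent inhibition fitted to 4-parameter Hill equation.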
On the technique in general: Quantitative high-throughput screening tests each substance at several concentrations.

Experiment [2] is described as follows: Primary qHTS for small molecule stabilizers of the endoplasmic reticulum resident proteome: Secreted ER Calcium Modulated Protein (SERCaMP) assay (AID 1508630). Also: % is scaled to controls: 0 for no effect and ±100 for the full control effect. In short, it runs like this:
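The SH-SY5Y reporter protocol was run at 3 concentrations up to 38.3 uM (primary) or 11 concentrations (follow-up): 16 h compound, 100 nM thapsigargin for 4 h, then extracellular luciferase luminescence.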

A short description of experiment [3]: AP1 Signaling Pathway (AID 357; active = well fitted curve in either direction with a large enough effect, not every such curve was filed as active; also: % is scaled to controls: 0 for no effect and ±100 for the full control effect). The settings on record: ME-180 AP-1-bla reporter, EGF-induced, beta-lactamase ratio, 5 h. In short, it runs like this: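 Modulation of EGF-driven AP-1 transcription was assessed with a beta-lactamase reporter in ME-180 cells. Compound and EC50 EGF were co-incubated 5 hours at 37 °C before 2.5-hour CCF4 loading at room temperature and dual-emission reading.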

Experiment [4] is described as follows: NFAT Signaling Pathway (AID 444; active = well fitted curve in either direction with a large enough effect, not every such curve was filed as active;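 also: carbachol stimulus at about its EC50 of 1 µM final; % is scaled to controls: 0 for no effect and ±100 for the full control effect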). The settings on record: Jurkat NFAT-bla M1, carbachol, beta-lactamase ratio, 5 h. The method, boiled down: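 Jurkat cells carrying an NFAT-driven β-lactamase reporter and co-transfected muscarinic M1 receptor were treated with compound plus carbachol (1 uM final, an EC50 level) for 5 h at 37 °C. CCF4 loading followed for 1 h at RT; 460/530 nm ratio gave %activity.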

The nature of experiment [5]: Stat Signaling Pathway (AID 446; active = well fitted curve in either direction with a large enough effect, not every such curve was filed as active;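 also: ME-180 cervical cancer cells given 40 pM IL-6 alongside compound; SIE-controlled beta-lactamase reporter measured as 460/530 nm FRET emission ratio; % is scaled to controls: 0 for no effect and ±100 for the full control effect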). The following applies: ME-180 (cervical carcinoma) SIE beta-lactamase reporter, IL-6 stimulated, 5 h. The method, boiled down:
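Overnight-plated ME-180 cells bearing a STAT Inducible Element beta-lactamase reporter; 5 h co-exposure to compound and 40 pM IL-6; values normalized to 300 pM IL-6 and 125 nM JAK inhibitor controls.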

The target of experiment [6] is Glucocorticoid receptor (Homo sapiens) (UniProt P04150). Description: GR-GFP Redistribution (AID 450;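 active = compounds whose dose series gives a full or clear partial fitted curve of increased nuclear translocation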; also: potency is read from the fitted curve at half-maximal effect). The settings on record: U2OS GR-GFP nuclear translocation, laser cytometry, 2 h.
Sequence of Glucocorticoid receptor (Homo sapiens) (P04150 whole entry, looked up): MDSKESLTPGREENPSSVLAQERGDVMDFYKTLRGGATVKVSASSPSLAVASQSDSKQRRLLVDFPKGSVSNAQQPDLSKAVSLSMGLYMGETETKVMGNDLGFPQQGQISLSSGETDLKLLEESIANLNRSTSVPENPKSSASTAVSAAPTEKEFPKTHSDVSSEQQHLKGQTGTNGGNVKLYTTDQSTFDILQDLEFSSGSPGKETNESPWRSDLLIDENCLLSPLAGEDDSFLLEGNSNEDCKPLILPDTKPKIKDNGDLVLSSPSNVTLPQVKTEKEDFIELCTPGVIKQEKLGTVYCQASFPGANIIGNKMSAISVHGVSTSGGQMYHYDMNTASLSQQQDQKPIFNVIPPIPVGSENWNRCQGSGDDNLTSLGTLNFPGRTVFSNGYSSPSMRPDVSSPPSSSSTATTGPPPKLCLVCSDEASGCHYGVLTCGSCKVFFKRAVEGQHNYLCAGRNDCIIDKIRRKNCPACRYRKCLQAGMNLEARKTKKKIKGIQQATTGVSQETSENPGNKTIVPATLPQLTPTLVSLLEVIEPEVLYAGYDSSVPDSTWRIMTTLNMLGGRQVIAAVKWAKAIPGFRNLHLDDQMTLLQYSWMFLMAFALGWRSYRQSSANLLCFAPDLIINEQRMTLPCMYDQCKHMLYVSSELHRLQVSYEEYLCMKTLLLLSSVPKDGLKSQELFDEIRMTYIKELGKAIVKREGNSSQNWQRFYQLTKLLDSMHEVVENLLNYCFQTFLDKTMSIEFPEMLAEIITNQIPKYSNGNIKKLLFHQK
The target is the same in experiment [7]. Description: GR-EFC Redistribution (AID 451; calls by dose curve; also: potency is read from the fitted curve at half-maximal effect). The following applies: CHO-K1 GR-EFC translocation, beta-gal luminescence, 2 h. In short, it runs like this:
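CHO-K1 cells stably expressing nuclear-localized β-gal enzyme acceptor and GR fused C-terminally to the enzyme donor fragment; ligand-driven nuclear translocation restores β-gal by complementation. Compounds titrated up to 46 uM final, 2 h at 37 °C; luminescence read.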

The target in experiment [8] is Mitogen-activated protein kinase 10 (Mus musculus) (UniProt Q61831). Description: JNK3 AlphaScreen Assay (AID 530; active = well fitted curve in either direction with a large enough effect, not every such curve was filed as active). In short, it runs like this:
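Biotinylated GST-cJun(1-79) served as substrate for JNK3 in HepG2 lysates stimulated with IL-1beta and TNF-alpha. ATP was 10 uM final, pH 7.6. Ser73 phosphorylation was quantified by AlphaScreen (680 nm excitation).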
(Bead proximity is the source of the signal in Alpha formats.)

Experiment [9] deals with 3',5'-cyclic-AMP phosphodiesterase 4B (Homo sapiens) (UniProt Q07343). Description: qHTS Assay for Inhibitors of PDE-IV (AID 607; active = well fitted activation curve with a large enough effect in the main read-out, with a control signal flat, not every such curve was filed as active; also: % of control where 0% means no effect). The method, boiled down:
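Live HEK293 cells with a modified cyclic nucleotide-gated (CNG) channel report intracellular cAMP via membrane-potential dye fluorescence (ex 535/em 590 nm). Endogenous PDE-IV was targeted. Compounds were tested at up to 22.9 uM final; RO 20-1724 100 uM served as control.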

Experiment [10] deals with Guanine nucleotide-binding protein G(i) subunit alpha-1 (Homo sapiens) (UniProt P63096). Briefly: qHTS Assay for Inhibitors of RGS12 GoLoco Motif Activity (Green Fluorophore) (AID 879).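 Also: 0% = labeled peptide with Gαi1 and full inhibition = labeled peptide alone without protein; negative values mean loss of peptide binding seen as reduced polarization.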 The method, boiled down: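 A drop in FITC polarization marked displacement of the FITC-tagged RGS12 GoLoco peptide (10 nM) from Gαi1 (50 nM). Compounds were incubated 10 min at room temperature in Tris pH 7.5 buffer containing 150 mM NaCl, 0.1 mM GDP and 0.05% NP40; unlabeled peptide titration served as control.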

Experiment [11] has as its target Cytochrome P450 2C9 (Homo sapiens) (UniProt P11712). Briefly: qHTS Assay for Inhibitors and Substrates of Cytochrome P450 2C9 (AID 883). Also: potency is read from the fitted curve at half-maximal effect; nearly all actives have a fitted effect of over 60% in size. In short, it runs like this: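 A luminogenic readout tracked human CYP2C9 (10nM) converting deoxyluciferin (100uM, at KM) in 25mM KPO4 during 60 min at 37C with regenerated NADPH. Values normalized to 57uM sulphaphenazole as complete inhibition.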

In experiment [12] the target is Cytochrome P450 3A4 (Homo sapiens) (UniProt P08684). Description: qHTS Assay for Activators of Cytochrome P450 3A4 (AID 885). Also: nearly all actives have a fitted effect of over 65% in size. In short, it runs like this: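 Using 20nM recombinant human CYP3A4 in potassium phosphate (200mM), substrate Luciferin-PPXE at 25uM, luminescent luciferin detection followed a 60-min RT NADPH reaction; data scaled to 57 uM ketoconazole.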

Experiment [13] can be described thus: qHTS Assay for Identification of Small Molecule Antagonists for NFkB Signaling Pathway (AID 895; active = well fitted inhibition curve with a large enough effect in the signal ratio, with a control signal flat, not every such curve was filed as active; the % refers to the signal ratio; also: % is scaled to controls: 0 for no effect and ±100 for the full control effect). The method, boiled down:
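NFkB-bla ME-180 cervical carcinoma cells with beta-lactamase reporter under NFkB response element; compounds added, then TNF alpha at 10 pM final (EC50), 5 h at 37 C. LiveBLAzer substrate 2 h, room temperature; emission 460/530 nm at 405 nm excitation.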

Experiment [14] is described as follows: qHTS Assay for Identification of Small Molecule Agonists for Thrombopoietin (TPO) Signaling Pathway (AID 917). Also: % is scaled to controls: 0 for no effect and ±100 for the full control effect. In short, it runs like this: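 First, Ba/F3 cells with human TPO receptor were held overnight without IL-3. Next, compounds and TPO (26 pM final) were added. After 24 hrs at 37 C, luciferase detection reagent was added and luminescence measured following 10 min at room temperature.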

Experiment [15] has as its target Muscarinic acetylcholine receptor M1 (Rattus norvegicus) (UniProt P08482). Description: qHTS Assay for Antagonists of Acetylcholine Muscarinic M1 Receptor: Measurement of IP-One Response (AID 944). Also: nearly all actives have a fitted effect of over 75% in size. In short, it runs like this:
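Read-out: HTRF competition between d2-IP1 and Eu-cryptate anti-IP1 antibody, emission 620 and 665 nm. Stimulus was carbachol, EC80 (200 nM), for 30 min in M1-CHO cells (rat receptor), after 10 min compound pre-treatment.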

Experiment [16] deals with Pyruvate kinase (Leishmania mexicana) (UniProt Q27686). Briefly: qHTS Validation Assay for Inhibitors of Leishmania Mexicana Pyruvate Kinase (AID 945).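 Also: 0% = DMSO only neutral control wells.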 In short, it runs like this:
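qHTS eight-point titrations against 0.2 nM LmPYK (E451W) in imidazole buffer pH 7.2 with 0.5 mM PEP, 0.1 mM ADP; 1 h, room temperature. Readout: PKLight luminescence, normalized to neutral DMSO wells.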

Experiment [17] deals with Alpha-galactosidase A (Homo sapiens) (UniProt P06280). Briefly: Counterscreen for Glucocerebrosidase Inhibitors: qHTS Assay for Human alpha-Galactosidase at pH 4.5 (AID 992). Also: 0% is about no effect. The method, boiled down:
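Each compound is preincubated briefly with 2 nM enzyme before substrate addition (80 uM); plates then sit 20 min at ambient temperature, are quenched with 1M NaOH/1M glycine, and read fluorometrically.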
In general terms: A counterscreen serves to expose hits that act by an unwanted route or on another target.

Experiment [18] in a line: qHTS Assay for Lipid Storage Modulators (AID 1519; calls by dose curve). The settings on record: Drosophila S3 cells, BODIPY lipid droplet/cell ratio, laser cytometry, cells loaded with oleic acid. In short, it runs like this:
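Cells seeded at 5,000 per well were treated with compounds over a concentration series and loaded with oleic acid (400 uM, as added). Lipid droplet fluorescence (488 nm excitation, 500-530 nm channel) was read by laser-scanning cytometry and normalized to 20 uM Triacsin C.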

The target of experiment [19] is DNA dC->dU-editing enzyme APOBEC-3G (Homo sapiens) (UniProt Q9HC16). Description: qHTS for inhibitors of Vif-A3G interactions: Validation (AID 588379). Also: 0% is about no effect. In short, it runs like this: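 Yellow fluorescence (Ex 488, Em 500-530) of Vif-coexpressing HeLa A3G-eYFP cells, scanned by Acumen cytometer, reports blocked A3G degradation. Cells plated at 700/well overnight at 37 deg C before compound addition, then a further overnight compound incubation at 37 deg C.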
Sequence of DNA dC->dU-editing enzyme APOBEC-3G (Homo sapiens) (Q9HC16 whole entry, looked up): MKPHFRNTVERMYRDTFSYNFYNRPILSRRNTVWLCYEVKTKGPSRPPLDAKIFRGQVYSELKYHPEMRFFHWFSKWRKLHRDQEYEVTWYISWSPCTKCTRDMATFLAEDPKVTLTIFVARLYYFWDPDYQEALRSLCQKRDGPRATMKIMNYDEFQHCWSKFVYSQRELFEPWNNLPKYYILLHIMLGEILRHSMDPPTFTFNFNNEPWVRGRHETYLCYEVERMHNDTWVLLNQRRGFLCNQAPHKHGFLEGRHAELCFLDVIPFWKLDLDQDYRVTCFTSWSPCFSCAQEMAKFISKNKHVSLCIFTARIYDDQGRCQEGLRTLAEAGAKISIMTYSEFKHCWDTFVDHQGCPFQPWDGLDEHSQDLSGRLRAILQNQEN

Experiment [20] addresses Rap guanine nucleotide exchange factor 3 (Homo sapiens) (UniProt O95398). Briefly: Confirmatory qHTS for antagonist of cAMP-regulated guanine nucleotide exchange factor 3 (EPAC1) (AID 1645880).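 Also: plate controls were DMSO only for no effect and full effect of the ATA control for full effect; nearly all actives have a fitted effect of over 55% in size.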 In short, it runs like this: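 Released BODIPY-GDP fluoresces less than Rap1-bound BODIPY-GDP; the signal is followed at 480/540 nm at 5-min intervals over 30 min, after 5 min at room temperature. Reactions contain 100 nM EPAC1, 250 nM RAP1B-BODIPY-GDP and 50 uM GDP; results are normalized to ATA and DMSO.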

Experiment [21] shares this target. Briefly: Confirmatory qHTS for agonist of cAMP-regulated guanine nucleotide exchange factor 3 (EPAC1) (AID 1645881).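 Also: EPAC1 catalysed release of BODIPY-GDP from Rap1B seen as fluorescence loss; 100% = effect of cAMP agonist control; nearly all actives have a fitted effect of over 75% in size.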
The target of experiment [22] is Rap guanine nucleotide exchange factor 4 (Homo sapiens) (UniProt Q8WZA2). Description: Confirmatory qHTS for agonist of cAMP-regulated guanine nucleotide exchange factor 4 (EPAC2) (AID 1645884).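 Also: nucleotide exchange releases bodipy-GDP from Rap1 and this lowers its fluorescence; % is scaled to controls: 0 for no effect and ±100 for the full control effect; nearly all actives have a fitted effect of over 65% in size.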
Sequence of Rap guanine nucleotide exchange factor 4 (Homo sapiens) (Q8WZA2 whole entry, looked up): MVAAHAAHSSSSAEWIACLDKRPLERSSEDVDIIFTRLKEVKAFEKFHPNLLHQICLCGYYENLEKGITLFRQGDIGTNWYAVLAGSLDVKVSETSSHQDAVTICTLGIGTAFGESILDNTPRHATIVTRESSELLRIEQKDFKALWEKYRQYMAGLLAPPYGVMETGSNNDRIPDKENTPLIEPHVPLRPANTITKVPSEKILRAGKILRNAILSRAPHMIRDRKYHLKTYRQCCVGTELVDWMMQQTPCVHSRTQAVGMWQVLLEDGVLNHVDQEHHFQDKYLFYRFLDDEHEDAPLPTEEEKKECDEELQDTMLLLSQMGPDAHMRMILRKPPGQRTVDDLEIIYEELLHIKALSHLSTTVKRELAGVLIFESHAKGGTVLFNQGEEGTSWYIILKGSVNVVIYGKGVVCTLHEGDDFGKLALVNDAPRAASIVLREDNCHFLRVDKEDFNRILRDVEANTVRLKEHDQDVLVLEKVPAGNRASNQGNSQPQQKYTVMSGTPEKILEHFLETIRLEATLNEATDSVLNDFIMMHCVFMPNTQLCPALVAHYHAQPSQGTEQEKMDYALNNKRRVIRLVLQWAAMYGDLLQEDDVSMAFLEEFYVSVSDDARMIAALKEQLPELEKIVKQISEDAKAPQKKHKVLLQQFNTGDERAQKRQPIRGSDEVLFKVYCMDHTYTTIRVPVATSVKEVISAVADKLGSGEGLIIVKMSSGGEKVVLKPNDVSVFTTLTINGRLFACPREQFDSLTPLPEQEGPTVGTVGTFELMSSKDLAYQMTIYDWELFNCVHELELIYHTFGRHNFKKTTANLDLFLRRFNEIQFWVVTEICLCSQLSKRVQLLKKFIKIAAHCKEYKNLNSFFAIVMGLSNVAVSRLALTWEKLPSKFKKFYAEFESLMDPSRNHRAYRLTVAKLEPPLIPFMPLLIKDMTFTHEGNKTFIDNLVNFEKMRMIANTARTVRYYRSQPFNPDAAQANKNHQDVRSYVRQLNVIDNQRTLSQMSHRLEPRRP
Experiment [23] has the same target. Briefly: Confirmatory qHTS for antagonist of cAMP-regulated guanine nucleotide exchange factor 4 (EPAC2) (AID 1645885). Also: % is scaled to controls: 0 for no effect and ±100 for the full control effect; nearly all actives have a fitted effect of over 25% in size.
Experiment [24] has as its target Cytochrome P450 1A2 (Homo sapiens) (UniProt P05177). Briefly: p450-cyp1a2 (AID 410; calls by dose curve;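 also: -100% = full effect of reference inhibitor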). In short, it runs like this: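 20nM CYP1A2, 100uM Luciferin-ME (=Km), 100mM KPO4; cpd 10 min RT; +NADPH regen, 60 min RT; stop/detect 20 min; luminescence. Normalized to furafylline 57 uM = full inhibition.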
Experiment [25] concerns the target Pyruvate kinase PKM (Homo sapiens) (UniProt P14618). Briefly: qHTS Assay for Activators of Human Muscle Pyruvate Kinase (AID 954; active = well fitted curve in the direction sought with a large enough effect, not every such curve was filed as active;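 also: 0% = uninhibited enzyme and -100% = no enzyme or full thiadiazolimine inhibition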). The method, boiled down:
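Screening used highly purified human pyruvate kinase M2 under submaximal activity, with PEP at its Km and ADP below Km. After an hour at room temperature, ATP was read by luciferase luminescence.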

The target in experiment [26] is Ubiquitin carboxyl-terminal hydrolase 1 (Homo sapiens) (UniProt O94782). Briefly: Inhibitors of USP1/UAF1: Pilot qHTS (AID 504865).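 Also: rhodamine fluorescence freed from ubiquitin-rhodamine substrate followed over time; top concentration of the series differs between compounds; % is scaled to controls: 0 for no effect and ±100 for the full control effect; nearly all actives have a fitted effect of over 35% in size.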 The method, boiled down:
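USP1/UAF1 complex (1nM) preincubated with compound 15 min at room temperature, then Ub-Rho substrate (150nM final) added. Fluorescence read kinetically at 480/540 nm, 6 reads every 60 seconds. Buffer: 50mM HEPES pH 7.8, 0.5mM EDTA, 0.1 mg/ml BSA, 1mM TCEP, 0.01% Tween-20.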

Where [27] appears, read: measured here: cell count channel max response.
Where [28] appears, read: measured here: lipid channel max response.

Sequence of Cytochrome P450 1A2 (Homo sapiens) (P05177 whole entry, looked up): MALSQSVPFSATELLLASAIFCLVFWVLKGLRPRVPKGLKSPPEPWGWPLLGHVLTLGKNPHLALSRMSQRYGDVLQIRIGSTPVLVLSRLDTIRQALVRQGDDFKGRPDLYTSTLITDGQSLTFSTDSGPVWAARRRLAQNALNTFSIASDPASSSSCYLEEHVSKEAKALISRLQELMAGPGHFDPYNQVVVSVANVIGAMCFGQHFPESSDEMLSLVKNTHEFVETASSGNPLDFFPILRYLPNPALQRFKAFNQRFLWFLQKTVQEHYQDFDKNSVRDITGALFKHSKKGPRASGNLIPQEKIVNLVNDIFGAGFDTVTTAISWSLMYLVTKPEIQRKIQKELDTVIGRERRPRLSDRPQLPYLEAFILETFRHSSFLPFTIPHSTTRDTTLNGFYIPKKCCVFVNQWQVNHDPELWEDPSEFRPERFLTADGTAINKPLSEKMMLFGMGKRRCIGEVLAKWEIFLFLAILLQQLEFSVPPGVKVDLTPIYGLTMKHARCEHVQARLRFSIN
Sequence of 3',5'-cyclic-AMP phosphodiesterase 4B (Homo sapiens) (Q07343 whole entry, looked up): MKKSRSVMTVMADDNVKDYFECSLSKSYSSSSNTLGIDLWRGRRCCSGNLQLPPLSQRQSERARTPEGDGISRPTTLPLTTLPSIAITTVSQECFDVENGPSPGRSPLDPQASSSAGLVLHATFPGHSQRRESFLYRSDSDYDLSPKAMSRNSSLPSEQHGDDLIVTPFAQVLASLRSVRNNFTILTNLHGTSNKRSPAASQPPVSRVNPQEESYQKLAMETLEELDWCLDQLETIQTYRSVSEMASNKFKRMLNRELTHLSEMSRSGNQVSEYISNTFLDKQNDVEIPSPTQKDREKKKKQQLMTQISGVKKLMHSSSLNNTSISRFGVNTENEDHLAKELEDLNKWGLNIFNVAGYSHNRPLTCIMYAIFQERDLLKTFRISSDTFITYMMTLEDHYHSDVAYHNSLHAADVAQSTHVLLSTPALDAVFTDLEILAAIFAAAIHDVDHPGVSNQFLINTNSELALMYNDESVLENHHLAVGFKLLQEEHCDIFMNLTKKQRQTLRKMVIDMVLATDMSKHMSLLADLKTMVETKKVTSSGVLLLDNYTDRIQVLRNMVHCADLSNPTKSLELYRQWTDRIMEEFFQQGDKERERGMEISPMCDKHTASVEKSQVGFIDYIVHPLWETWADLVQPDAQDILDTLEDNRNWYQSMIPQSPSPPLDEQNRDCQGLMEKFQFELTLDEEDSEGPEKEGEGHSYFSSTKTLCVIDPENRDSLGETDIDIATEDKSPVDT
Sequence of Rap guanine nucleotide exchange factor 3 (Homo sapiens) (O95398 whole entry, looked up): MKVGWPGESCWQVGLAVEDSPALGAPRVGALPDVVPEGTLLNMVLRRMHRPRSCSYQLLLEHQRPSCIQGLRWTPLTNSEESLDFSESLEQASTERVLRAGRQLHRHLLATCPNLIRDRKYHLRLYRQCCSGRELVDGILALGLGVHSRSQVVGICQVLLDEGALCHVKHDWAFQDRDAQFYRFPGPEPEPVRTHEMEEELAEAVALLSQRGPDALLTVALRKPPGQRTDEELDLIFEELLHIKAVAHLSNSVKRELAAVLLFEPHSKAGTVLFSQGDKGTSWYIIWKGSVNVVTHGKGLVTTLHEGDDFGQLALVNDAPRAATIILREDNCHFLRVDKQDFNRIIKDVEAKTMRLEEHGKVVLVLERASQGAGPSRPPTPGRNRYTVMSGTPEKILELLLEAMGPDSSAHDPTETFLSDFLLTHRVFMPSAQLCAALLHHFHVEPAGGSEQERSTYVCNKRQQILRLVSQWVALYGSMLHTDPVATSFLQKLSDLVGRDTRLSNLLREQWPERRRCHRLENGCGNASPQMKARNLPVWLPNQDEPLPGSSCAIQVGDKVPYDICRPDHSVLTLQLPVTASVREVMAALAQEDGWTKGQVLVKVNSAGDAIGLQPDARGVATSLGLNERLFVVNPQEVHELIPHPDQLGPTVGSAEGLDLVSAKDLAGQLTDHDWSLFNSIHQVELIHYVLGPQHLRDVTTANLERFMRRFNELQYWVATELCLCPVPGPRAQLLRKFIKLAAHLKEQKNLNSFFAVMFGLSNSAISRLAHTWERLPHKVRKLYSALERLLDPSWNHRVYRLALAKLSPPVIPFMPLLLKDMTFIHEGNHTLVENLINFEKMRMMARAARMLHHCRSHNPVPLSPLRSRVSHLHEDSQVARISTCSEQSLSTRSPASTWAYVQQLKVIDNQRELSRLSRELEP
Sequence of Muscarinic acetylcholine receptor M1 (Rattus norvegicus) (P08482 whole entry, looked up): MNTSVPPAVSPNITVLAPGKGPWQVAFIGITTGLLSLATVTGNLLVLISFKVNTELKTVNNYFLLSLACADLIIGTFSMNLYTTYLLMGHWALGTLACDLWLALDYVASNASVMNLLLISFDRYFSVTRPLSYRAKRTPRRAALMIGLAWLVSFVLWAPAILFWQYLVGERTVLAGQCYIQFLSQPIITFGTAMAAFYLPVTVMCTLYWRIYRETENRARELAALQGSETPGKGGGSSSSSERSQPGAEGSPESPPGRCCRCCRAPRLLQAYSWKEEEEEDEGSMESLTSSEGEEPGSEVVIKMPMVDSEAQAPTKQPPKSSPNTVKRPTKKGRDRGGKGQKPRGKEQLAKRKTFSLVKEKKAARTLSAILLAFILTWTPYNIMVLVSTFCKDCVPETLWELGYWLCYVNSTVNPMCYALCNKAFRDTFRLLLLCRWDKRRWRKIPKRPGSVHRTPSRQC

For the compound H-EQKQLQ-OH, the activity change, negative = inhibition in [1] was 7.08% [at 6.83 µM] (inactive); in experiment [2], -18.8% [at 3.88 µM] (inactive).
With `OC[C@H]1O[C@@H](n2cnc3c(N[C@H]4C[C@H]5CC[C@@H]4C5)ncnc32)[C@H](O)[C@@H]1O`, the Potency entry in experiment [1] and in [2] was “inactive” throughout.
Turning to `S=C(S)O[C@@H]1C[C@@H]2C[C@H]1[C@@H]1CCC[C@H]21`, the values for the activity change, negative = inhibition in experiment [3] (at 38 µM (top of the series)), in experiment [4] (at 38 µM (top of the series)) and in experiment [18] (at 57.5 µM (top of the series)) were 6.71% (inactive), -4.29% (inactive) and -0.164% (inactive), respectively. In experiment [5] (at 38 µM (top of the series)), the activity, negative = inhibition is -20.1% (inactive). Besides, the Potency was > 46 µM (inactive) in experiment [6], > 46 µM (inactive) in [7] and 3.98 µM (active) in experiment [11]. Besides, the Potency result in [8], in [9], in [12], in experiment [13], in experiment [14] and in experiment [15] was “inactive” throughout. In addition, the Potency result in [16], in experiment [19], in experiment [1], in experiment [2], in experiment [20] and in [23] was “inactive” throughout. Moreover, the outcome in experiment [10], in experiment [17], in [21] and in [22] was inactive. Moreover, the figures for the max response in [18] (setting [27]) and in experiment [18] (setting [28]) were 8.79% and 9.53%, respectively.
Turning to `O=C(NCCNC[C@@H](O)COc1ccc(O)cc1)N1CCOCC1`, the activity change, negative = inhibition is -7.17% (inactive) in experiment [3] (at 17.2 µM (top of the series)); -6.28% (inactive) in [3] (at 38 µM (top of the series)); -2.05% (inactive) in experiment [4] (at 17.2 µM (top of the series)); -2.2% (inactive) in experiment [4] (at 38 µM (top of the series)); -1.5% (inactive) in experiment [18] (at 25.7 µM (top of the series)); -3.4% (inactive) in experiment [18] (at 57.5 µM (top of the series)). For the same compound, the Potency result in [24], in [8], in experiment [9], in experiment [14], in [15] and in experiment [16] was “inactive” each time. The Potency entry in experiment [26], in [19], in experiment [1] and in experiment [2] was “inactive” in each case. Also, the figures for the activity, negative = inhibition in [5] (at 17.2 µM (top of the series)) and in experiment [5] (at 38 µM (top of the series)) were 6.36% (inactive) and -6.64% (inactive), respectively. For the same compound, the Potency in experiment [6] is > 46 µM (inactive) and > 20.6 µM (inactive); in experiment [7], > 46 µM (inactive) and > 20.6 µM (inactive). In addition, the result in experiment [10], in [25] and in experiment [17] was inactive. Further, the max response was -11.7% and -2.05% in experiment [18] (setting [27]); -12.6% and -5.19% in [18] (setting [28]).
